Bioassay records as filed in PubChem.
PLK1 PBD block: qHTS for Inhibitors of PLK1-PDB (polo-like kinase 1 - polo-box domain): Primary Screen | 360,000 tested, 2.8% active | AID 720504, 2013 | Plk1 PBD binding of FITC phosphopeptide, fluorescence polarization | Potency, µM, for inactives: max response, negative = inhibition, most hits filed as inhibitors; also: series mostly up to about 57 µM; % is scaled to controls: 0 for no effect and ±100 for the full control effect; nearly all actives have a fitted effect of over 65% in size
BAZ2B block: qHTS Assay for Inhibitors of BAZ2B | 360,000 tested, 4.4% active | AlphaScreen BAZ2B-H3K14Ac peptide displacement | Bromodomain adjacent to zinc finger domain protein 2B (Homo sapiens), Q9UIF8 | AID 504333, 2011 | Potency, µM (doses to about 114 µM), inactives show at the highest dose activity change, negative = inhibition, hits mostly inhibitors; also: % is scaled to controls: 0 for no effect and ±100 for the full control effect; nearly all actives have a fitted effect of over 60% in size
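In this displacement format the biotinylated H3(5-23) peptide acetylated at Lys14 serves as ligand at 50 nM, with BAZ2B at 50 nM in PBS pH 7.4 containing 0.01% Tween-20. Donor and acceptor beads are 10 ug/mL final.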
HP1b chromo inh: HTS for Inhibitors of HP1-beta Chromodomain Interactions with Methylated Histone Tails; Chromobox protein homolog 1 (Homo sapiens), P83916; AlphaScreen HP1-beta / biotin-H3K9me3 peptide binding; Potency, µM (top dose mostly 114 µM), without a hit: at the top dose activity change, negative = inhibition, usual class: inhibitors; 390,000 tested, 0.56% active; AID 540317, 2011; also: nearly all actives have a fitted effect of over 70% in size
Target sequence (P83916 whole entry, looked up): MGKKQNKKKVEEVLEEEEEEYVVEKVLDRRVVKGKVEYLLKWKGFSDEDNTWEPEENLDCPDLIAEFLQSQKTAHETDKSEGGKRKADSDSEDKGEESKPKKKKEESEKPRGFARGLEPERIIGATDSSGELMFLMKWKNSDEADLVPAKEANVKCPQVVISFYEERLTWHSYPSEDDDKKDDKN
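Compound inhibition of the preformed complex between 50 nM HP1-beta and 50 nM biotinylated H3K9me3 peptide was read by AlphaScreen. Buffer was PBS pH 7.4 with 0.01% Tween-20. Incubations ran 30 min at room temperature, with 10 ug/mL donor/acceptor beads.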
G9a block: qHTS Assay for Inhibitors of Histone Lysine Methyltransferase G9a; Histone-lysine N-methyltransferase EHMT2 (Homo sapiens), Q96KQ7; G9a H3K9 monomethylation, AlphaScreen, 2 h; Potency, µM (top dose mostly 102 µM), for inactives: top-dose activity, negative = inhibition, hits mostly inhibitors; 350,000 tested, 8.8% active; AID 504332, 2011; also: % is scaled to controls: 0 for no effect and ±100 for the full control effect; nearly all actives have a fitted effect of over 75% in size
Target sequence (Q96KQ7 913-1193 limits assumed): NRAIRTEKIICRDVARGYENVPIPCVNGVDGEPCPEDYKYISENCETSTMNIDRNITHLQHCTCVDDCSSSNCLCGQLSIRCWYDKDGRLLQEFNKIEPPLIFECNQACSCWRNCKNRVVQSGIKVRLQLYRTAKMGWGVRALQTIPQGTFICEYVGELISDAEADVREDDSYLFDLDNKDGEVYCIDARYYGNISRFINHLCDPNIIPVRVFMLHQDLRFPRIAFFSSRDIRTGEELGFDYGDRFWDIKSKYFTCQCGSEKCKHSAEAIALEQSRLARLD
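Enzyme 20 nM + cpd, 15 min RT; add b-H3K9 pep 500 nM / SAM 20 uM; 2 h RT; anti-H3K9me1 Ab 0.5 ug/mL + SA donor / anti-rabbit acceptor beads 20 ug/mL each, 10 min; AlphaScreen read.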
Sfp PPTase inh: qHTS Assay for Inhibitors of Bacillus subtilis Sfp phosphopantetheinyl transferase (PPTase) | AID 1490, 2009 | Biochemical Sfp PPTase activity, qHTS | Potency, µM, for inactives: largest response in the series, negative = inhibition, most hits filed as inhibitors | 4'-phosphopantetheinyl transferase ffp (Bacillus subtilis), Q9F4F7 | 310,000 tested, 3.5% active;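 also: the enzyme is Sfp with the accession as filed and its product quenches rhodamine fluorescence; 0% = enzyme reaction without inhibitor and -100% = no enzyme wells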
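Buffer: 50 mM Hepes-Na pH 7.6, 10 mM MgCl2, 0.01% Nonidet P-40, 0.01% BSA. Enzyme 15 nM, pre-exposed to compound 15 min; substrates then added and fluorescence change tracked over 30 min.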
JMJD2A Tudor: qHTS Assay for Inhibitors of JMJD2A-Tudor Domain; Lysine-specific demethylase 4A (Homo sapiens), O75164; AlphaScreen JMJD2A-Tudor / H3K4me3 peptide binding; Potency, µM (series often up to 114 µM), inactives show at the top dose activity change, negative = inhibition, most hits filed as inhibitors; 390,000 tested, 4.4% active; also: % is scaled to controls: 0 for no effect and ±100 for the full control effect; nearly all actives have a fitted effect of over 50% in size
* = called active by the depositor; ? = inconclusive; . = no result shown; ! = not confirmed by another sample; [ ] = remark or other dose. Sampled rows, rich in hits. Any-hit rate of the full collection: about 12%. Calls follow the shape of the dose curve; as a rule, active = well fitted curve in the direction sought with a large enough effect; inconclusive = small, poorly fitted or top-dose-only effect, or another doubt; inactive = no such curve, though single readings can be large; an effect the other way counts as inactive or inconclusive. Potency is read from the fitted curve at half-maximal effect.

SMILES | PLK1 PBD block | BAZ2B block | HP1b chromo inh | G9a block | Sfp PPTase inh | JMJD2A Tudor
CC1(C)Cc2c(sc3[nH]c(=S)n(Cc4ccco4)c(=O)c23)CO1 | ? | -3.1% | -7.7% | 50.1µM* | 14.1µM* | ?
Cc1c(Cl)cccc1NC(=S)Nc1ccc2[nH]c(=O)[nH]c2c1 | ? | -24.0% | -12.3% | 15.4%[12.7 µM] | 56.2µM* | 5.1%[11.4 µM]
Cc1n[nH]c(=O)c2c(NC(=O)CSc3c(Cl)cccc3Cl)oc(C)c12 | ? | 11.0% | 20.2% | 12.6µM* | . | -10.8%
COc1ccc(CCNC(=O)c2ccc3c(c2)NC(=O)C(CSCc2cc(C)ccc2C)N3)cc1OC (stereo not given) | . | -33.8%[57.1 µM] | . | 1.78µM* | 44.7µM* | .
O=C(/C=C/c1ccco1)NC(=S)Nc1ccccc1O | -28.6% | 39.8µM* | ? | 31.6µM* | -54.2% | -8.3%[11.4 µM]
Cc1ccc(S(=O)(=O)c2nnn3c2nc(N2CCCC(C)C2)c2cc(Cl)ccc23)cc1C (stereo not given) | . | -3.6% | 21.8% | 8.8%[59 µM] | . | 4.0%
COc1cccc(CNc2ccccn2)c1O | -8.1% | 3.3% | 25.7% | -2.5%[0.501 µM] | 15.0% | -18.5%
CCCCNS(=O)(=O)c1cccc(NC(=O)[C@H]2C[C@H](O)[C@@H](CO)O2)c1 | -8.5% | . | . | . | . | .
CCn1c(CCNC(=O)c2ccccc2Cl)n[nH]c1=S | -3.2% | 3.9% | 33.2% | . | 6.4% | 39.8µM*
C=CCc1cccc2cc(C(=O)NCCOC)c(=O)oc12 | 6.9% | -14.0% | 0.9% | 17.7% | 22.4% | -9.5%
CCS(=O)(=O)c1nc(S(=O)(=O)c2ccc(C)cc2)c(N2CC(C)OC(C)C2)s1 (stereo not given) | 1.6% | -1.6% | 56.4% | . | 6.8% | 2.0%
O=C(CN1CCCc2ccccc21)NCc1ccccc1Cl | -3.9% | -38.7% | 1.0% | 44.7µM* | -0.1% | -35.8%
CC(=O)NCCCc1ccc(C(=O)COC(=O)CNC(=O)c2ccc3ccccc3c2)cc1 | . | . | 9.5%[57 µM] | . | . | 3.1%[57.1 µM]
COc1cc(CN2CCN(C(=O)c3cccc4ccccc34)CC2)cc(OC)c1OC | -9.5% | 56.2µM* | ? | 20µM* | -3.2% | 20µM*
N#C/C(=C\c1ccco1)c1nc2ccccc2s1 | -12.4% | ? | 21.4% | 8.91µM* | 4.7% | -11.5%
CC(C)(C)NC(=O)C(=O)NCCC1=CCCCC1 | 21.2µM* | -6.9% | ? | 21.0% | -13.8% | -30.9%[57.1 µM]
Cc1[nH]c2ccc(-c3n[nH]c(=S)n3C)cc2c1C | -13.1% | ? | ? | 3.98µM* | -12.7% | 4.47µM*
C/C=C/OC(=O)NC(c1ccccc1)[C@@]1(C(=O)OC)CCCC1=O (stereo not given in full) | . | . | . | . | 11.7% | .
OCCOCCOc1cccc2[nH]ccc12 | -6.2% | -18.9% | 13.2% | -6.8% | 21.9% | -10.3%
O=C(c1cc(Br)ccc1O)N(Cc1ccco1)Cc1cccs1 | . | . | -2.7%[57 µM] | . | . | -27.7%[57.1 µM]
O=C(CSC1=Nc2ccccc2C2=NC(Cc3c[nH]c4ccccc34)C(=O)N12)NC1CCCCC1 (stereo not given) | -10.8% | -8.0% | 1.6% | 50.1µM* | -11.7% | -13.4%
Cc1ccc(Nc2n[nH]c(=S)s2)c(C)c1 | 23.8µM* | . | . | . | . | .
COc1ccc2oc(=O)c(-c3csc(Nc4ccc(O)cc4)n3)cc2c1 | -2.9% | ? | -16.2% | ? | 25.1µM* | -21.5%
O=C(CCSc1nc(-c2ccco2)cc(C(F)(F)F)n1)N1CCCc2ccccc21 | -7.0% | -0.2% | 44.0% | 15.8µM* | -9.8% | -8.7%
Cc1ccc(NC(=O)Cn2c(=S)[nH]c3ccccc32)cc1 | 23.8µM* | -0.4% | ? | 3.55µM* | 44.7µM* | -2.4%
SMILES | PLK1 PBD block | BAZ2B block | HP1b chromo inh | G9a block | Sfp PPTase inh | JMJD2A Tudor
COCCSc1nnc(NC(=O)CSCc2ccccc2)s1 | -26.8% | 0.9% | 37.7% | 14.1µM* | 15.4% | -10.4%
CC(C)N(C(=O)c1cc2c(Cl)nc3ccccc3c2s1)C1CCCCC1 | . | -5.0% | 25.5% | -4.3%[59 µM] | . | -12.8%
Cc1ccsc1C=C1C(=O)c2ccccc2C1=O | ? | ? | -7.1% | 28.2µM* | 3.0% | ?
COc1ccc(CNCc2cccc3ccccc23)cc1 | 1.7% | ? | ? | . | -23.0% | 17.8µM*
COc1ccc(S(=O)(=O)N2CCC[C@H]2C(=O)NC2=NCCS2)cc1 | -8.7% | -39.0% | 14.5% | 15.8% | 11.6% | ?
CCOc1cc(/C=C2\C(=O)N(c3cccc(C(=O)O)c3)N=C2C(F)(F)F)ccc1OCC(=O)Nc1ccccc1OC | . | 50.1µM* | . | . | -1.9% | .
COc1ccc(NC2CCCCC2NS(=O)(=O)c2ccc(C)cc2)cc1 (stereo not given) | -0.9% | 50.1µM* | ? | 14.1µM* | 2.7% | ?
COc1cccc(CN2CCN(C(=O)c3cccc4ccccc34)CC2)c1 | -0.5% | -36.0%[57.1 µM] | ? | . | -13.4% | 28.2µM*
N#C/C(=C/c1ccco1)c1nc2ccccc2s1 | -7.5% | -27.1% | 13.4% | ? | -22.5% | -22.1%
CCOc1ccc(/C=C2\SC(=S)N(C)C2=O)cc1OC | -4.1% | -10.9% | 5.0% | . | 2.1% | -17.6%
O=C(O)c1ccccc1NS(=O)(=O)c1ccc(NN=Cc2cccc(Cl)c2)c([N+](=O)[O-])c1 | ? | . | 79.4µM* | . | . | 17.8µM*
CCN1C(=C(C#N)C#N)C=Cc2cc(C)ccc21 | 1.6% | . | 26.0% | -27.9% | 5.8% | -15.4%
CCc1ccc(-c2csc(NC(=O)Oc3ccccc3)n2)cc1 | ? | -33.1% | -5.9% | 44.7µM* | 14.6% | -30.8%
CN(Cc1ccccc1)C(=O)CCC1CCN(C(=O)c2ccccc2C(F)(F)F)CC1 | 0.9% | -9.2% | 33.4% | . | -11.2% | -2.1%
COc1cccc(C(NC(C)=O)c2ccc3cccnc3c2O)c1 (stereo not given) | ? | 17.8µM* | -1.3% | ? | 12.1% | 56.2µM*
Cc1ccc(NC(=O)CN2C(=O)N/C(=C\c3cccn3-c3cccc(C(=O)O)c3)C2=O)cc1 | ? | 10µM* | 70.8µM* | 8.91µM* | 39.8µM* | 22.4µM*
Cc1cccc(-c2noc(CN(C(C)C)S(=O)(=O)c3ccc(Br)cc3)n2)c1 | . | 16.3% | 72.1% | 52.3%[59 µM] | . | 30.2%
Cc1cccc(NC(=S)NCCc2ccccc2)c1C | -8.1% | -37.2% | 33.0% | 29.2% | 13.7% | -20.1%
Cc1ccc(N=Nc2c(N)nn3c(C)cc(C)nc23)cc1 | -2.0% | 6.5% | 13.2% | 16.9%[59 µM] | 16.9% | -7.5%
